Screening results (PubChem BioAssay)
A selection: hits, their analogues and other compounds. The true share with any hit is near 19%.
TDP1 block – qHTS Assay for Inhibitors of Tyrosyl-DNA Phosphodiesterase (TDP1); Tyrosyl-DNA phosphodiesterase 1 (Homo sapiens), Q9NUW8; recombinant TDP1, AlphaScreen DNA substrate cleavage; Potency, µM (highest dose often 130 µM), most hits filed as inhibitors; 0.28% of 350,000 active; AID 485290, 2010; also: nearly all actives have a fitted effect of over 40% in size
Target sequence (Q9NUW8 whole entry, looked up): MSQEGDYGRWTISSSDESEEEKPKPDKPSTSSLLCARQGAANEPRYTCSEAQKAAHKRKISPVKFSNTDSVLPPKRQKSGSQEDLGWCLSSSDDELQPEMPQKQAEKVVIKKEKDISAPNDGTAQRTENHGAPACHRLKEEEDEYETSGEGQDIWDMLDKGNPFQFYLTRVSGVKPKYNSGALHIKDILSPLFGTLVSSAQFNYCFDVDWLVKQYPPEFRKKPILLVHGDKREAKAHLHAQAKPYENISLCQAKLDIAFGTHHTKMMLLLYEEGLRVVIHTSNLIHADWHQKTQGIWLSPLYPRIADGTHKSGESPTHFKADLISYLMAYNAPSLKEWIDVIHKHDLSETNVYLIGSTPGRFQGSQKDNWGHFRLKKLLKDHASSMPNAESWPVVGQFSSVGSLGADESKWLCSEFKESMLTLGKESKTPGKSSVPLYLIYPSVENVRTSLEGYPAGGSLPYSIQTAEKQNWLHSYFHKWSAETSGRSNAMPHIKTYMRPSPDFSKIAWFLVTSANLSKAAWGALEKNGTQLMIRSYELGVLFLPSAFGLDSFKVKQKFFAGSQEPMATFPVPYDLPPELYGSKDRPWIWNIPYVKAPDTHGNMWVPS
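Recombinant E. coli-expressed Tdp1 (1 nM) preincubated with compound 15 min at RT, then 5'-biotin/3'-phosphotyrosine-FITC DNA substrate (15 nM) added for 5 min. AlphaScreen beads (10 ug/ml) added, 10 min RT; tyrosine-FITC cleavage read as signal loss.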
IL1B secr inh – qHTS for Inhibitors of Inflammasome Signaling: IL-1-beta AlphaLISA Primary Screen; activity change, % at 57.5 µM; THP-1 LPS/ATP IL-1B secretion, AlphaLISA, 16 h; hits give low values; AID 743279, 2014; 4.7% of 360,000 active; in the data active = activity change below about -50%; inconclusive = mostly about -30% to -49%
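Secreted IL-1B measured by AlphaLISA bead assay after 16 h compound exposure of THP-1 cells; compounds (final up to 57.5 uM) added 1 h before LPS (250 ng/mL) and ATP (1.25 mM) stimulation; lower signal means less secretion.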
TDP1 cell CPT – qHTS for Inhibitors of human tyrosyl-DNA phosphodiesterase 1 (TDP1): qHTS in cells in presence of CPT. 12% of 420,000 active. Potency, µM (doses to about 46.2 µM), usual class: inhibitors. chicken DT40 Tdp1-/-;hTDP1 cells + 20 nM CPT, ATP luminescence, 48 h; also: nearly all actives have a fitted effect of over 55% in size
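Chicken DT40 Tdp1-/- cells complemented with human TDP1, 400 cells/well, exposed to compounds plus 20 nM camptothecin for at least 48 h at 37 C; viability read as ATP content by CellTiter-Glo luminescence.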
TDP1 cell noCPT – qHTS for Inhibitors of human tyrosyl-DNA phosphodiesterase 1 (TDP1): qHTS in cells in absence of CPT. DT40 Tdp1-/- hTDP1 cells, no CPT, ATP luminescence, 48 h. Potency, µM (doses to about 46.2 µM), usual class: inhibitors. 15% of 420,000 active. AID 686978, 2013; also: nearly all actives have a fitted effect of over 55% in size
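DT40 Tdp1-/-;hTDP1 cells, no CPT (DMSO vehicle only), 400 cells/well; compounds pin-transferred; ≥48 hr, 37 °C; CellTiter-Glo 30 min RT dark, luminescence read.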
Giardia kill – Small Molecules that selectively kill Giardia lamblia: qHTS; activity change, % at 7.66 µM, hits read low; Giardia lamblia trophozoite viability; 0.15% of 340,000 active; in the data active = activity change below about -80%; inconclusive = between about -30% and that limit;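 also: parasites exposed to compound for two days anaerobically before the ATP read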
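Killing of trophozoites was scored by loss of ATP luminescence after a 48 hrs anaerobic exposure to compounds at 37 deg C, using 100 cells per well.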
ELG1 repair inh – qHTS screen for small molecules that inhibit ELG1-dependent DNA repair in human embryonic kidney (HEK293T) cells expressing luciferase-tagged ELG1; HEK293T ELG1-luciferase reporter, luminescence, 16 h; DNA damage induced by 5-fluorouridine; Potency, µM (highest dose often 46.1 µM), usual class: inhibitors; 2.3% of 330,000 active; AID 504467, 2011; also: nearly all actives have a fitted effect of over 55% in size
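Luminescence from the luciferase reporter, measured 30 min after ONE-Glo reagent at room temperature, was the read-out. Beforehand, 2,000 cells per well were exposed for 16 hr at 37 °C to 5-fluorouridine together with compound or vehicle.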
Numbers stand for hits; [ ] = remark or other dose. Unless noted, calls follow the shape of the dose curve; as a rule, active = well fitted curve in the direction sought with a large enough effect; inconclusive = small, poorly fitted or top-dose-only effect, or another doubt; inactive = no such curve, though single readings can be large; an effect the other way counts as inactive or inconclusive.

Screening COC(=O)c1ccccc1NC(=O)c1cc2ccccn2n1 returned TDP1 cell CPT inactive and TDP1 cell noCPT inactive.
For COc1ccc(NS(=O)(=O)c2cccc(C(=O)NC3CCC(O)CC3)c2)cc1 (centres undefined) the results were TDP1 block inactive, IL1B secr inh inactive, TDP1 cell CPT inconclusive, TDP1 cell noCPT inconclusive, Giardia kill inactive and ELG1 repair inh inactive.
Screening COc1ccc2c(c1OC)C(=O)OC2[C@H]1c2c(cc3c(c2OC)OCO3)CCN1C (some centres undefined) returned TDP1 block inactive[21 µM].
CCOc1ccc(N(CC(=O)NC2CCCCC2)C(=O)CCC(=O)Nc2nccs2)cc1 was read as IL1B secr inh inactive, TDP1 cell CPT inactive, TDP1 cell noCPT inactive, Giardia kill inactive and ELG1 repair inh inactive.
Screening O=C1/C(=N/n2cnnc2)c2ccccc2N1Cc1ccccc1 returned TDP1 block inactive and ELG1 repair inh inactive.
`O=C(O)/C=C\C(=O)Nc1ccccc1C(=O)N1CCC(O)(c2ccc(Cl)cc2)CC1` gave IL1B secr inh inactive, TDP1 cell CPT inconclusive, TDP1 cell noCPT inconclusive and Giardia kill inactive.
COc1ccc(-c2nc3ccc(C(=O)NCC(OC)OC)cc3nc2-c2ccc(OC)cc2)cc1 was read as TDP1 block inactive, IL1B secr inh inactive, TDP1 cell CPT 10µM, TDP1 cell noCPT 8.2µM, Giardia kill inactive and ELG1 repair inh 16µM.
`O=C(NCc1ccccn1)C1CCN(C(=O)c2cc3sccc3n2Cc2ccc(F)cc2)CC1` gave TDP1 block inactive, IL1B secr inh inactive, TDP1 cell CPT inconclusive, TDP1 cell noCPT 23µM, Giardia kill inactive and ELG1 repair inh 21µM.
`COc1cc(NC(=O)C2CC(=O)N(CCc3ccc(F)cc3)C2)cc(OC)c1OC` (centres undefined) gave TDP1 block inactive, IL1B secr inh inactive, TDP1 cell CPT inactive, TDP1 cell noCPT inactive, Giardia kill inactive and ELG1 repair inh inactive.
Screening O=C(NCCN1CCC(n2c(=O)[nH]c3ccccc32)CC1)c1cccc(Cl)c1 returned IL1B secr inh inconclusive, TDP1 cell CPT 16.4µM and TDP1 cell noCPT inconclusive.
Screening COc1ccc(-c2nn(-c3ccccc3)cc2C(=O)N/N=C/c2ccc([N+](=O)[O-])o2)cc1 returned TDP1 block inactive, IL1B secr inh inactive, TDP1 cell CPT inconclusive, TDP1 cell noCPT inconclusive, Giardia kill -86.0 and ELG1 repair inh inconclusive.
`Nc1ncnc2c1ncn2[C@@H]1O[C@H](CNC(=O)[C@@H](N)COCc2ccccc2)[C@@H](O)[C@H]1O` gave TDP1 block inactive, IL1B secr inh inactive, TDP1 cell CPT inactive, TDP1 cell noCPT inactive, Giardia kill inactive and ELG1 repair inh inactive.
For COc1ccc(OCC(=O)O/N=C(\N)Cc2ccc(Cl)cc2)cc1 the results were IL1B secr inh inactive, TDP1 cell CPT inactive, TDP1 cell noCPT inactive, Giardia kill inactive and ELG1 repair inh inactive.
COc1cc(NC(=O)CCCSc2nc(-c3ccco3)cc(C(F)(F)F)n2)cc(OC)c1OC was read as TDP1 block inactive, IL1B secr inh inactive, TDP1 cell CPT inconclusive, TDP1 cell noCPT inconclusive, Giardia kill inactive and ELG1 repair inh inconclusive.
Screening Cc1ccc(NC(=O)c2ccc(S(=O)(=O)N3CCCCCC3)cc2)nc1 returned TDP1 block inactive, IL1B secr inh inactive, TDP1 cell CPT inactive, TDP1 cell noCPT inconclusive, Giardia kill inactive and ELG1 repair inh inconclusive.
`CC(C)(C)c1ccc(C(=O)N2CCC2(C)C(=O)Nc2cnc3ccccc3c2)cc1` (centres undefined) gave IL1B secr inh inactive, TDP1 cell CPT 23µM and TDP1 cell noCPT 26µM.
COc1cccc(N/C(=N/C(=S)Nc2ccc(C)cc2C)Nc2nc(C)cc(C)n2)c1 was read as TDP1 block inactive, IL1B secr inh inactive, TDP1 cell CPT inconclusive, TDP1 cell noCPT 18µM, Giardia kill inactive and ELG1 repair inh 26µM.
OCCNc1nc2nonc2nc1NCCO was read as TDP1 block inactive, IL1B secr inh inactive, TDP1 cell CPT inactive, TDP1 cell noCPT inactive, Giardia kill inactive and ELG1 repair inh inactive.
For CC(C)c1ncc([N+](=O)[O-])n1C the results were TDP1 cell CPT inactive and TDP1 cell noCPT inactive.
For S=C(N/N=C/c1ccccc1Cl)Nc1cccc(Cl)c1Cl the results were IL1B secr inh inactive, TDP1 cell CPT inconclusive, TDP1 cell noCPT 10.3µM, Giardia kill inactive and ELG1 repair inh inactive.
Screening Cc1noc(C)c1S(=O)(=O)Nc1ccc2c(c1)C(=O)N([C@H](C)CO)C[C@H](C)[C@H](CN(C)S(=O)(=O)c1ccc(Cl)cc1)OCCCC[C@@H](C)O2 returned IL1B secr inh inactive, TDP1 cell CPT inconclusive and TDP1 cell noCPT inconclusive.
For CN(C)S(=O)(=O)c1cccc(NC(=O)COC(=O)c2cccn2C)c1 the results were TDP1 block inactive, IL1B secr inh inactive, TDP1 cell CPT inactive, TDP1 cell noCPT inactive, Giardia kill inactive and ELG1 repair inh inactive.
For Cc1ccc(OCC(=O)O/N=C(\N)Cc2ccc(Cl)cc2)cc1 the results were IL1B secr inh inactive, TDP1 cell CPT 6.5µM, TDP1 cell noCPT 4.6µM, Giardia kill inactive and ELG1 repair inh inactive.
Clc1ccc(-c2nc3ccccc3nc2-c2ccccc2)cc1 was read as TDP1 block inactive, IL1B secr inh inactive, TDP1 cell CPT inconclusive, TDP1 cell noCPT 21µM, Giardia kill inactive and ELG1 repair inh inactive.
For CN(C(=O)C1CCN(c2ncnc3c2nc2n3CCCCC2)CC1)c1ccccc1F the results were TDP1 block inactive, TDP1 cell CPT inconclusive and TDP1 cell noCPT inconclusive.
`CCOC(=O)c1cc(-c2ccc(C)cc2)n(CCC(=O)Nc2ccc(OC)c(OC)c2)c1C` gave TDP1 block inactive, TDP1 cell CPT inconclusive and TDP1 cell noCPT 18µM.
